Laboratory results from PubChem BioAssay (NCATS).
Inconclusive results are not listed. Where a call stands in place of a potency, no number is given. Active and inactive are the calls of the source. The call rests on the fitted dose curve; in most records, active means well fitted cell-killing curve with a large enough effect; inconclusive means small, poorly fitted or top-dose-only effect, or effect the other way; inactive means flat fitted curve, though single readings scatter.

Experiment: S16 Schwann cell viability assay (CellTiter-Glo assay) (AID 624031); further: nearly all actives have a fitted effect of over 70% in size
Settings: S16 rat Schwann cells viability, 24 h; series mostly up to 57.5 µM
From the text: Charcot-Marie-Tooth-Association [CMTA]
National Center for Advancing Translational Sciences [NCATS]
Charcot-Marie-Tooth (CMT) disease was first characterized by Jean-Martin Charcot and Pierre Marie in France and, independently, by Howard Henry Tooth in England in 1886. CMT is one of the most common inherited neurological diseases, affecting approximately 1 in 2,500 Americans. […] The most prevalent type of CMT is known as CMT1A and caused by a duplication of the PMP22 gene which leads to over-expression of this protein. PMP22 is a glycosylated intrinsic membrane protein accounting for 2-5% of the myelin protein content, and its over-expression results in demyelination and subsequently axonal loss.
A pair of cellular transcription-based assays was developed in the S16 rat Schwann cell lines (Hai, M., et al., 2002) stably transfected with orthogonal reporters - firefly luciferase (Fluc) and beta-lactamase (beta-Lac) - whose expression is driven by an intronic regulatory element of the PMP22 gene (Jones, E.A., et al., 2011) to recapitulate endogenous expression of PMP22. A comprehensive library of approved drugs, the NCGC Pharmaceutical Collection (Huang, R., et al., 2011), was screened in the cross-validating platform of the orthogonal reporter assays to identify drug modulators inhibitory towards PMP22 expression.
A set of counter-screens was devised to address non-specific activity of the library. An ATP-dependent CellTiter-Glo assay (developed by Promega Corp) was utilized to control cell viability. In addition, biochemical Fluc enzyme assay was performed to assess direct inhibition of the Fluc enzymatic activity.
Hai, M., Muja, N., DeVries, G.H., Quarles, R.H. and Patel, P.I. Comparative analysis of Schwann cell lines as model systems for myelin gene transcription studies. J Neurosci Res, 2002. 69(4): pp 497-508
Huang, R., Southall, N., Wang, Y., Yasgar A., Shinn P., Jadhav, A. , Nguyen, D.-T. and Austin, C.P., The NCGC pharmaceutical collection: a comprehensive resource of clinically approved drugs enabling repurposing and chemical genomics. Sci Transl Med, 2011. 3(80): p. 80ps16.
Native S16 cells were seeded in white solid-bottom 1536 well plates at between 500-750 cells/6uL in DMEM medium containing 10% FBS, w/o phenol red. After overnight incubation at 37 degree Celsius/5% C02, 23 nL of compounds or DMSO were delivered to each well using a pin tool, followed by 24h-incubation at 37 degree Celsius/5% C02. Then one volume of CellTiter-Glo assay reagent (Promega) was added to each well for cell viability measured by a ViewLux plate reader (PerkinElmer). The % activity was determined by normalizing to the average readings from wells containing no cells relative to DMSO-treated cells (0% Activity). The concentration-effect curves were then classified based on curve quality (r2), response magnitude and degree of measured activity.
Potency means the concentration at half of the fitted maximal effect.

Compound	Potency
CC(C)(C)NC[C@@H](O)c1ccc(O)c(CO)n1	inactive
CN(C)[C@H]1C(=O)C(C(=O)NCN2CCCC2)=C(O)[C@]2(O)C(=O)C3=C(O)c4c(O)cccc4[C@](C)(O)[C@H]3C[C@H]12	inactive
C[C@H](CCC(=O)O)[C@H]1CC[C@@H]2[C@H]3[C@@H](C[C@@H](O)[C@]21C)[C@]1(C)CC[C@H](O)C[C@@H]1C[C@@H]3O	inactive
C=C(NC(=O)C(=C)NC(=O)c1csc(C2=N[C@@H]3c4csc(n4)[C@@H]4NC(=O)c5csc(n5)[C@@H]([C@](C)(O)[C@H](C)O)NC(=O)[C@@H]5CSC(=N5)/C(=C/C)NC(=O)[C@@H]([C@H](C)O)NC(=O)c5csc(n5)[C@]3(CC2)NC(=O)[C@@H](C)NC(=O)C(=C)NC(=O)[C@@H](C)NC(=O)[C@@H]([C@@H](C)CC)N[C@H]2C=Cc3c([C@H](C)O)cc(nc3[C@@H]2O)C(=O)O[C@H]4C)n1)C(N)=O	inactive
CC1(C)[C@@H]2CC[C@]1(C)[C@@H](OC(=O)CSC#N)C2	inactive
C[N+]1(C)[C@@H]2CC(OC(=O)[C@@H](CO)c3ccccc3)C[C@@H]1[C@H]1O[C@H]12 (stereo not given in full)	inactive
CC1(C)S[C@@H]2[C@H](NC(=O)Cc3ccccc3)C(=O)N2[C@@H]1C(=O)O	inactive
CN1[C@@H]2CC(OC(=O)[C@@H](CO)c3ccccc3)C[C@@H]1[C@H]1O[C@H]12 (stereo not given in full)	inactive
N[C@@H](Cc1ccccc1)C(=O)O	inactive
C[C@]12CC[C@H]3c4ccc(O)cc4CC[C@@H]3[C@H]1CC[C@@H]2OP(=O)(O)O	inactive
CO/N=C(\C(=O)N[C@@H]1C(=O)N2C(C(=O)[O-])=C(C[N+]3(C)CCCC3)CS[C@@H]12)c1csc(N)n1	inactive
O=C(O)[C@@H](O)[C@@H](O)[C@H](O)C(=O)CO	inactive
C[C@H]1C[C@@H]2[C@H]3CCC4=CC(=O)C=C[C@@]4(C)[C@@]3(Cl)[C@@H](O)C[C@]2(C)[C@]1(OC(=O)c1ccco1)C(=O)CCl	inactive
C[C@@H]1C[C@H]2[C@H]3C[C@@H](F)C4=CC(=O)C=C[C@]4(C)[C@@]3(Cl)[C@@H](O)C[C@@]2(C)[C@@H]1C(=O)COC(=O)C(C)(C)C	inactive
Cc1cn([C@H]2C[C@H](N=[N+]=[N-])[C@H](CO)O2)c(=O)[nH]c1=O	inactive
COc1cc2nc(N(C)CCCNC(=O)[C@@H]3CCCO3)nc(N)c2cc1OC	inactive
CCc1ccc2c(c1)N(C[C@H](C)CN(C)C)c1ccccc1S2	28.7 µM (active)
Cc1onc(-c2c(F)cccc2Cl)c1C(=O)N[C@@H]1C(=O)N2[C@H]1SC(C)(C)[C@H]2C(=O)O	inactive
N[C@H](COP(=O)(O)O)C(=O)O	inactive
O=C(O)[C@@H](O)[C@@H](O)[C@H](O)[C@H](O)CO	inactive
OC[C@H](S)CS	36.1 µM (active)
CC(C)(C)c1ccc(CN2CCN([C@H](c3ccccc3)c3ccc(Cl)cc3)CC2)cc1	inactive
C=C1CC[C@H](O)C/C1=C/C=C1\CCC[C@]2(C)[C@@H]([C@H](C)CCCC(C)C)CC[C@@H]12	inactive
CC(=O)N1CCN(c2ccc(OC[C@@H]3CO[C@@](Cn4ccnc4)(c4ccc(Cl)cc4Cl)O3)cc2)CC1	inactive
O=C(O)[C@@H](S)[C@H](S)C(=O)O	inactive
